Results on 38 molecules are retold here after PubChem BioAssay.

“And” between values parts separate entries of the source, which are not always exact repeats. Identical values can stand only once. Inconclusive results are not listed. A structure can be active in one record and inactive in another. The source made the active and inactive calls.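 Rule for the calls, unless noted: active = compounds whose cell count with miR-34 switched on is under 0.7 times the count with it off; inactive = the rest.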

A word on the AC50: it is the concentration giving half of the maximal activity seen.

The first assay is described as follows: growth inhibition of DIPG cells – cell-based, MIPE4.0 library, CellTiter-Glo luminescence, qHTS (AID 1347066; cut-off not given, nearly all actives have AC50 up to about 30 µM;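 note: cells exposed to compound for 48 hours before readout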). The conditions noted are these: SU-DIPG-VI viability, CellTiter-Glo ATP luminescence.
Turning to `NS(=O)(=O)c1cc2c(cc1Cl)NC=NS2(=O)=O`, the call was inactive.
Same read-out and setting: the same measure for `Cc1ccccc1C(OCCN(C)C)c1ccccc1` (stereo not drawn): “inactive”; for `CCc1nc(N)nc(N)c1-c1ccc(Cl)cc1`: “inactive”; for `COc1cc2nc(N(C)CCCNC(=O)C3CCCO3)nc(N)c2cc1OC` (stereo not drawn): “inactive”.
As to `Cc1ncc([N+](=O)[O-])n1CC(C)O` (stereo not drawn), the molecule was called inactive.
As to `Cc1ccc(C)c(OCCCC(C)(C)C(=O)O)c1`, the outcome was inactive.
Consider `Cc1cn([C@H]2C[C@H](N=[N+]=[N-])[C@@H](CO)O2)c(=O)[nH]c1=O`, for which the molecule was classed as inactive.
The same measure, in the same setting: the same measure for `CN(CCOc1ccc(CC2SC(=O)NC2=O)cc1)c1ccccn1` (stereo not drawn): “inactive”.
`NC(=O)N1c2ccccc2CC(=O)c2ccccc21`: the molecule was classed as inactive.
Still for that read-out and setting: the same measure for `CCCNCC(O)COc1ccccc1C(=O)CCc1ccccc1` (stereo not drawn): “inactive”; for `C/C=C/C(=O)N(CC)c1ccccc1C`: “inactive”; for `CCCCCCNC(=O)n1cc(F)c(=O)[nH]c1=O`: “inactive”.
`CN(C)CCc1c[nH]c2ccc(C[C@H]3COC(=O)N3)cc12`: the molecule was called inactive.
As to `COc1ccccc1OCC(O)COC(N)=O` (stereo not drawn), the result was inactive.
The same measure, in the same setting: the same measure for `COC(=O)Nc1nc2ccc(C(=O)c3ccccc3)cc2[nH]1`: “inactive”; for `CCn1cc(C(=O)O)c(=O)c2cc(F)c(N3CCN(C)CC3)cc21`: “inactive”; for `c1ccc2[nH]c(-c3cscn3)nc2c1`: “inactive”.
As for `Clc1ccc2c(c1)C(N1CCNCC1)=Nc1ccccc1O2`, the molecule was classed as inactive.
With `CCc1cccc2c3c([nH]c12)C(CC)(CC(=O)O)OCC3` (stereo not drawn), the molecule was classed as inactive.
Regarding `O=S(=O)(O)CCS`, the molecule was classed as inactive.
Turning to `O=c1[nH]cc(F)c(=O)[nH]1`, the outcome was inactive.

A further assay can be described thus: JHH-DIPG-1 glioma cell viability, MIPE5.0 library, CellTiter-Glo luminescence, qHTS (AID 1347067; cut-off not given, nearly all actives have AC50 up to about 26 µM;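 note: cells exposed to compound for 48 hours before readout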). The conditions noted are these: JHH-DIPG-1 glioma viability, CellTiter-Glo ATP luminescence. For orientation: ATP-based viability assays read luminescence as a measure of living cells.
For `OCCN1CCN(CCCN2c3ccccc3Sc3ccc(C(F)(F)F)cc32)CC1`, the AC50 was 3.72 µM (active).
For `NS(=O)(=O)c1cc2c(cc1Cl)NC=NS2(=O)=O`, the molecule was classed as inactive.
Consider `Cc1ccc(-c2cc(C(F)(F)F)nn2-c2ccc(S(N)(=O)=O)cc2)cc1`, for which the AC50 is 10.5 µM (active).
In the case of `CN[C@H]1CC[C@@H](c2ccc(Cl)c(Cl)c2)c2ccccc21`, the half-maximal activity concentration (AC50) was 16.6 µM (active).
For the molecule `CCc1nc(N)nc(N)c1-c1ccc(Cl)cc1`, the result was inactive.
For the molecule `Nc1ncn([C@@H]2O[C@H](CO)[C@@H](O)[C@H]2O)c(=O)n1`, the AC50 is 7.42 µM (active).
As for `Cc1ncc([N+](=O)[O-])n1CC(C)O` (stereo not drawn), the outcome was inactive.
The same measure, in the same setting: in the case of `Cc1ccc(C)c(OCCCC(C)(C)C(=O)O)c1` it was “inactive”; in that of `CN(CCOc1ccc(CC2SC(=O)NC2=O)cc1)c1ccccn1` (stereo not drawn), “inactive”; in that of `C/C=C/C(=O)N(CC)c1ccccc1C`, “inactive”.
On the same count and under the same terms, the same measure for `CCCCCCNC(=O)n1cc(F)c(=O)[nH]c1=O`: “inactive”; for `NC(=O)c1cnccn1`: “inactive”.
On to `COC(=O)Nc1nc2ccc(C(=O)c3ccccc3)cc2[nH]1`, for which the AC50 is 0.468 µM (active).
Regarding `c1ccc2[nH]c(-c3cscn3)nc2c1`, the molecule was called inactive.
Take `O=S(=O)(O)CCS`: the molecule was called inactive.
Take `O=c1[nH]cc(F)c(=O)[nH]1`: the molecule was classed as inactive.

The nature of a further assay: growth inhibition of DIPG cells – cell-based, MIPE5.0 library, qHTS (AID 1347068; cut-off not given, nearly all actives have IC50 up to about 30 µM). The settings on record: SU-DIPG-XXV viability. For orientation: qHTS replaces the single test concentration by a dilution series.
Turning to `NS(=O)(=O)c1cc2c(cc1Cl)NC=NS2(=O)=O`, the molecule was called inactive.
The same measure, in the same setting: the same measure for `Cc1ccc(-c2cc(C(F)(F)F)nn2-c2ccc(S(N)(=O)=O)cc2)cc1`: “inactive”; for `CCc1nc(N)nc(N)c1-c1ccc(Cl)cc1`: “inactive”.
As to `Cc1ncc([N+](=O)[O-])n1CC(C)O` (stereo not drawn), the result was inactive.
In the case of `Cc1ccc(C)c(OCCCC(C)(C)C(=O)O)c1`, the call was inactive.
Turning to `CN(CCOc1ccc(CC2SC(=O)NC2=O)cc1)c1ccccn1` (stereo not drawn), the call was inactive.
Still for that read-out and setting: in the case of `CCCNCC(O)COc1ccccc1C(=O)CCc1ccccc1` (stereo not drawn) it was “inactive”.
The same measure, in the same setting: in the case of `C/C=C/C(=O)N(CC)c1ccccc1C` it was “inactive”.
As for `NC(=O)c1cnccn1`, the molecule was classed as inactive.
`CCn1cc(C(=O)O)c(=O)c2cc(F)c(N3CCN(C)CC3)cc21`: the call was inactive.
Take `c1ccc2[nH]c(-c3cscn3)nc2c1`: the outcome was inactive.
Regarding `O=S(=O)(O)CCS`, the outcome was inactive.
As to `O=c1[nH]cc(F)c(=O)[nH]1`, the result was inactive.

A further assay in a line: viability loss with induced miR-34 in A549 – imaging, A549 dox-inducible miR-34, nuclei and caspase counts, primary screen (AID 1347080). The settings on record: A549 miR-34 inducible, Hoechst nuclei count, 48 h; stronger effect = lower value; cell number ratio, induced over uninduced.
As for `O=C1C(CCS(=O)c2ccccc2)C(=O)N(c2ccccc2)N1c1ccccc1` (stereo not drawn), the fold change is 1.01 (inactive) and 1 (inactive) and 0.826 (inactive).
As for `CN(C)CCOC(c1ccc(Cl)cc1)c1ccccn1` (stereo not drawn), the fold change is 0.98 (inactive) and 0.859 (inactive) and 0.928 (inactive).
`N[C@@H](C(=O)N[C@@H]1C(=O)N2C(C(=O)O)=C(Cl)CS[C@H]12)c1ccccc1`: the fold change is 0.883 (inactive) and 0.884 (inactive).
Turning to `Nc1ncn([C@@H]2O[C@H](CO)[C@@H](O)[C@H]2O)c(=O)n1`, the fold change was 0.885 (inactive) and 0.737 (inactive) and 0.556 (active).
For `NCc1ccc(S(N)(=O)=O)cc1`, the fold change is 0.973 (inactive) and 0.954 (inactive) and 0.851 (inactive).
As for `Cc1ncc([N+](=O)[O-])n1CC(C)O` (stereo not drawn), the fold change was 0.961 (inactive) and 0.91 (inactive).
Consider `CN1CCCC(n2nc(Cc3ccc(Cl)cc3)c3ccccc3c2=O)CC1` (stereo not drawn), for which the fold change was 0.849 (inactive) and 0.93 (inactive) and 0.906 (inactive).
Consider `NS(=O)(=O)c1cc2c(cc1C(F)(F)F)NC(Cc1ccccc1)NS2(=O)=O` (stereo not drawn), for which the fold change is 0.994 (inactive) and 0.853 (inactive) and 0.857 (inactive).
Take `COC1=CC(=O)C[C@@H](C)[C@]12Oc1c(Cl)c(OC)cc(OC)c1C2=O`: the fold change is 1.07 (inactive) and 0.956 (inactive) and 0.943 (inactive).
For the molecule `COc1ccc(OC)c(C(O)CNC(=O)CN)c1` (stereo not drawn), the fold change is 0.924 (inactive) and 0.912 (inactive) and 0.855 (inactive).
Still for that read-out and setting: the same measure for `OC(CCN1CCCC1)(c1ccccc1)C1CCCCC1` (stereo not drawn): 0.976 (inactive) and 0.849 (inactive) and 0.894 (inactive).
As for `C/C=C/C(=O)N(CC)c1ccccc1C`, the fold change is 0.871 (inactive) and 0.856 (inactive) and 0.894 (inactive).
As for `CCCCCCNC(=O)n1cc(F)c(=O)[nH]c1=O`, the fold change was 1.09 (inactive) and 1.08 (inactive).
As for `CN(C)CCc1c[nH]c2ccc(C[C@H]3COC(=O)N3)cc12`, the fold change was 0.877 (inactive).
The same measure, in the same setting: the same measure for `Cc1onc(-c2c(Cl)cccc2Cl)c1C(=O)N[C@@H]1C(=O)N2[C@@H]1SC(C)(C)[C@@H]2C(=O)O`: 0.978 (inactive) and 0.899 (inactive) and 0.89 (inactive); for `CO[C@@]1(NC(=O)Cc2cccs2)C(=O)N2C(C(=O)O)=C(COC(N)=O)CS[C@@H]21`: 1.01 (inactive) and 0.868 (inactive) and 0.891 (inactive).
For the molecule `CC(C)(C)NCC(O)COc1cccc2c1C[C@H](O)[C@H](O)C2` (stereo partly drawn), the fold change was 0.964 (inactive) and 0.863 (inactive).
`O=S(=O)(O)CCS`: the fold change was 0.934 (inactive) and 0.882 (inactive).
